# Rab9 prom act – Rab9 promoter activation | Huh7 Rab9 promoter-luciferase reporter, luminescence, 24 h | Potency, µM (highest dose often 9.22 µM), for the others: at the top dose activation, negative = inhibition, hits mostly activators | actives 2.8% (n = 320,000) | AID 485297; further: % of control where 0% means no effect; nearly all actives have a fitted effect of over 60% in size
#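 Measured in stably transfected Huh7 cells bearing a Rab9 promoter–luciferase construct: 24 h compound treatment at 37 °C, followed by luminescence detection.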
# ELG1 genotox – induces genotoxicity in HEK293T cells with luciferase-tagged ELG1. HEK293T ELG1-luciferase reporter, luminescence, 16 h. Potency, µM (doses to about 46 µM), for the others: top-dose activity change, positive = activation, actives largely listed as activators. actives 1.3% (n = 330,000). AID 504466; further: % of control where 0% means no effect; nearly all actives have a fitted effect of over 60% in size
#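 Step 1: seed 2,000 HEK293T ELG1-luciferase cells per well. Step 2: add compound or DMSO, incubate 16 hr at 37 °C. Step 3: ONE-Glo, 30 min at room temperature, read luminescence.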
# SMN2 splice enh – SMN2 splice variant enhancement | HEK293 SMN2-luciferase splicing reporter, luminescence, 30-36 h | Potency, µM (highest dose often 46.1 µM), for the others: top-dose activity change, positive = activation, actives largely listed as activators | actives 2.8% (n = 210,000); further: % of control where 0% means no effect; nearly all actives have a fitted effect of over 55% in size
#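 HEK293 cells carry an SMN2 minigene-luciferase reporter in which exon 7 inclusion puts luciferase in frame. Cells were seeded at 2000 cells/well, attached for 10-12 hours, then exposed to compounds for 30-36 hours at 37C before ONE-Glo luminescence.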
# NPC1 promoter act – activates the NPC1 promoter | Potency, µM (top dose mostly 9.22 µM), inactives show at the highest dose activation, hits mostly activators | actives 2.4% (n = 320,000) | Huh7 NPC1 promoter luciferase reporter, 24 h; further: % of control where 0% means no effect; nearly all actives have a fitted effect of over 60% in size
#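 Compounds in DMSO were transferred onto Huh7 NPC1-luciferase reporter cells pre-incubated 2 h; after 24 h at 37 °C, Amplite reagent was dispensed and luminescence recorded 10 min later.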
# FLuc modulator – counter-screen for miR-21 project: firefly luciferase inhibitors or activators; P08659; purified FLuc, Km substrates, luminescence inhibition; Potency, µM (highest dose often 57.5 µM), for inactives: at the highest dose activity change, negative = inhibition, most hits filed as inhibitors; actives 6.9% (n = 360,000); AID 588342;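 further: plate controls were vehicle for no effect and reference inhibitor for full effect; nearly all actives have a fitted effect of over 55% in size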
# Target sequence (P08659 whole entry, looked up): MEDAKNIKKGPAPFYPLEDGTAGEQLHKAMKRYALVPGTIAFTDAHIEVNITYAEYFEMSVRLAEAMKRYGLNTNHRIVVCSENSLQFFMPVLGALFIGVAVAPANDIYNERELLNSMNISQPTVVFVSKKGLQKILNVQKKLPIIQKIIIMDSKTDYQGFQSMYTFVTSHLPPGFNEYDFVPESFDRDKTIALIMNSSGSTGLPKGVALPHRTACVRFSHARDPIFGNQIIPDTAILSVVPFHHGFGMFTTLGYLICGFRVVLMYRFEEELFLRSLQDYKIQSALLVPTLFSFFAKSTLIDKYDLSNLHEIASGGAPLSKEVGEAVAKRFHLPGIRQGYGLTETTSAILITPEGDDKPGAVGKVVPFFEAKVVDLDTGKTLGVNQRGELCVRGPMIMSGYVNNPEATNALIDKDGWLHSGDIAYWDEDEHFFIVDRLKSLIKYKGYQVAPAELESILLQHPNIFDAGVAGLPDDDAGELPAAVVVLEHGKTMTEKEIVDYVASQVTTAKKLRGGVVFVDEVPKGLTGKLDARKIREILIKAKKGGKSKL
#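 Purified P. pyralis luciferase, 10 nM final, with Km-level 10 uM D-luciferin and 10 uM ATP in 50 mM Tris acetate pH 7.5, 10 mM Mg acetate, 0.01% Tween-20, 0.05% BSA; 6-point qHTS titration about 60 µM downward; luminescence read.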
# The depositor's hits bear a star; ? = inconclusive; / = not tested or not shown; [ ] = another dose, or the depositor's remark. In the library only some 7.5% were active in any assay of this set; here they are far more common. The call rests on the fitted dose curve; in most records, active means well fitted curve in the direction sought with a large enough effect; inconclusive means small, poorly fitted or top-dose-only effect, or another doubt; inactive means no such curve, though single readings can be large; an effect the other way counts as inactive or inconclusive. Potency means the concentration at half of the fitted maximal effect.
SMILES,Rab9 prom act,ELG1 genotox,SMN2 splice enh,NPC1 promoter act,FLuc modulator
COC(=O)c1sccc1S(=O)(=O)N1CCN(c2ccc(Cl)cc2)CC1,/,/,/,/,-11.4%
COC(=O)c1ccc(Sc2ccc(C)cc2)c(N)c1,23.7%,2.7%,-15.7%,15.0%,19µM*
Cc1ccc(C(=O)Nc2sc3c(c2C(=O)O)CCC(C)C3)o1 (stereo not given),/,0.7%,/,/,/
COc1cccc(C(=O)COC(=O)c2cccs2)c1,5.2%,?,/,?,0.477µM*
NC(=S)Nc1cccc(-c2n[nH]c(=S)o2)c1,-3.1%,-0.7%,/,-7.0%,-19.1%
COC(=O)c1ccc(COc2ccc3c(C)c(C)c(=O)oc3c2C)o1,?,6.8%,15.8%,?,4.78µM*
Cc1nnc(Nc2ccc3c(c2)OCO3)c2ccccc12,?,?,18.0%,?,15.1µM*
O=[N+]([O-])c1cccnc1Oc1ccc(C2SCCS2)cc1,?,?,/,?,21.3µM*
CCOC(=O)c1ccc(N[C@@H]2CCN3C(=O)c4ccccc4[C@@H]3C[C@H]2O)cc1,/,2.0%,/,/,/
O=C(Nc1ccccc1)c1ccc(Br)o1,14.6%,17.3%,19.6%,16.0%,?
N=c1oc2cc(O)ccc2cc1C(=O)Nc1ccc(Br)cc1,1.41µM*,17.0%,/,1.78µM*,2.69µM*
O/N=C/c1ccc(OCc2ccccc2F)c(Cl)c1,1.58µM*,5.17µM*,7.94µM*,?,2.69µM*
CCc1cc2c(=O)oc(-c3ccc(Br)cc3)nc2s1,17.8%,-0.8%,/,13.6%,6.01µM*
COc1cccc(/C=N/NC(=O)c2cc3c(OC)cccc3[nH]2)c1O,-35.8%,-2.0%,-109.4%,-27.4%,-18.7%
Cc1ccc(C)c(N2CCN(C(=O)c3noc4c3CCCCC4)CC2)c1,/,/,/,/,7.3%
COc1ccc(NC(=O)c2cc3ccccn3n2)cc1,?,1.16µM*,6.31µM*,1µM*,2.13µM*
Cc1ccc(Nc2nc(C(=O)NCC3CCCO3)cs2)cc1 (stereo not given),-1.2%,0.1%,/,-0.4%,?
Cc1cc(C)nc(SCC(=O)Nc2ccc(S(=O)(=O)NC(C)(C)C)cc2)n1,-4.5%,-3.0%,-26.6%,-1.3%,1.3%
CCCCN(C(=O)c1ccc([N+](=O)[O-])s1)c1c(N)n(CCCC)c(=O)[nH]c1=O,0.4%,-4.8%,/,4.8%,5.3%
O=C(O)Cc1ccc2ocnc2c1,-5.5%,3.7%,3.6%,-1.7%,6.3%
Oc1ccccc1CNc1cccc2cccnc12,27.1%,?,/,2.3%,16.9µM*
Cc1c(C(=O)Nc2cc(F)ccc2F)sc2nc3n(c(=O)c12)CCCCC3,1.58µM*,16.4µM*,/,2.82µM*,-7.3%
CC1CCN(C2=NC(=O)/C(=C/c3ccccc3F)S2)CC1,14.8%,9.2µM*,/,?,3.38µM*
CCCCOC(=O)Nc1ccc(N2CCOCC2)cc1,3.16µM*,?,11.2µM*,?,15.1µM*
COc1cccc(CNC(=O)CCC2CCCN(C(=O)c3cc4ccccc4o3)C2)c1 (stereo not given),4.47µM*,10.7%,/,?,13.5µM*
SMILES,Rab9 prom act,ELG1 genotox,SMN2 splice enh,NPC1 promoter act,FLuc modulator
O=C(N=Nc1c(O)[nH]c2ccccc12)c1cc(-c2ccc(F)cc2)n[nH]1,-5.0%,-3.4%,18.9%,-2.5%,-0.2%
COc1ccc(C(=O)N/N=C/c2ccc(N3CCOCC3)s2)cc1OC,-6.6%,-1.2%,/,-2.5%,-13.0%
CCS(=O)(=O)CCSc1nc(C)cc(C)c1C#N,4.6%,2.5%,30.8%,-0.5%,4.5%
CCN(CC)C(=O)CSc1nc(N)c2c3c(sc2n1)CC(C)CC3 (stereo not given),19.0%,15.8%,9.6%,17.1%,1.9µM*
COc1cc(C(=O)Nc2sc3c(c2C(=O)O)CCC3)cc(OC)c1OC,-6.6%,-11.8%,/,-7.3%,-17.7%
Cc1ccc(-c2cc(C(=O)NCC3CCCO3)no2)cc1 (stereo not given),2.82µM*,?,10µM*,2.51µM*,-16.6%[2.3 µM]
COc1ccc(C(=O)Cc2nnc(C)s2)c(OC)c1,?,?,?,17.2%,?
CC(C)n1cc(CN2CCN(C)C(CCO)C2)c2ccccc21 (stereo not given),1.4%,-2.5%,/,-2.1%,5.0%
CCOc1ccc(-c2c[n+]3c(n2-c2ccccc2)CCCCC3)cc1,-29.1%,-5.9%,-8.0%[1.84 µM],-28.7%,6.6%
Nc1nc2ccccc2n1/N=C/c1ccc(-c2ccccc2)o1,3.98µM*,?,27.1%,?,?
COC(=O)c1cccc(C(=O)Nc2ccc(C)cc2)n1,?,10.2%,-3.5%,3.55µM*,12µM*
O=C(CN1CCC(NC(=O)c2ccccc2Cl)CC1)NCc1ccco1,-0.1%,1.1%,/,-1.9%,0.2%
COc1cc(CNCCN2CCOCC2)ccc1OCc1c(Cl)cccc1Cl,-4.6%,0.0%,-22.6%,-1.3%,-1.8%
COC(=O)c1ccc(N2NC(=O)/C(=C/c3ccc(OC)c(OC)c3)C2=O)cc1,-2.5%,0.5%,/,1.3%,?
COc1cccc(NC(=O)c2csc3c2CCCCC3)c1,/,/,12.6µM*,/,10.7µM*
COc1cc2ccccc2cc1C(=O)OCC(=O)NC1CCS(=O)(=O)C1 (stereo not given),1.3%,3.1%,5.9%,-0.9%,3.3%
O=C(CCCCn1c(=O)[nH]c2ccsc2c1=O)N1CCN(c2cccc(Cl)c2)CC1,/,/,-52.7%,/,-2.8%
O/N=C/c1ccc(OCc2ccccc2)c(Br)c1,3.16µM*,14.6µM*,15.8µM*,18.8%,7.57µM*
CCOc1ccc(C(=O)Nc2ccc3nc(N(CC)CC)cc(C)c3c2)cc1,/,/,0.6%,/,?
CC(C)C(=O)Nc1ccc(Nc2ccccc2)cc1,-5.2%,19.6%,21.2%,0.0%,19µM*
COc1ccc(/C=C2/CCc3ccccc3C2=O)cc1CN1CCOCC1,-0.3%,17.6%,-15.0%,-1.2%,9.53µM*
CC1CCCN(c2ccc(C(=O)NCc3cccs3)cn2)C1 (stereo not given),?,?,12.6µM*,?,19µM*
CCOc1ccc(C(=O)N/N=C/c2ccccc2[N+](=O)[O-])cc1,1.41µM*,?,12.6µM*,2.24µM*,1.69µM*
O=C(CSc1nc(-c2ccccc2)cc(=O)[nH]1)N1CCc2ccccc21,-4.3%,-11.1%,15.7%,-0.1%,1.5%
O=C(CSc1nnc(-c2ccc(O)cc2)o1)Nc1ccc2c(c1)OCCO2,3.98µM*,15.4%,15.8µM*,3.16µM*,?
CCC(=O)/C=C1/Sc2ccccc2N1CC,-3.4%,-2.9%,-4.8%,-1.2%,-14.0%
